Source: PubChem BioAssay
This is a sample that favours compounds with a hit; in the whole collection about 6.6% have one here.
BoNT A protease – blocks Botulinum neurotoxin A light chain protease. multiplex microsphere protease substrate cleavage, flow cytometry. inhibition, % at 10 µM. actives 0.17% (n = 360,000). AID 588499; also: plate controls were buffer without enzyme for full effect and enzyme alone for no effect
BoNT F protease – blocks Botulinum neurotoxin F light chain protease; Multiplex microsphere protease cleavage assay, flow cytometry; inhibition, % at 10 µM; actives 0.22% (n = 360,000); AID 588497; in the data active = inhibition above about 35%, passing the limit was not always enough; inconclusive = no clear call, values can overlap the other calls; also: plate controls were buffer without enzyme for full effect and enzyme alone for no effect
Anthrax LF prot – inhibitors of Bacillus anthracis lethal factor protease. P15917. multiplex microsphere protease cleavage assay, LF. inhibition, % at 10 µM. actives 0.12% (n = 360,000); also: plate controls were buffer without enzyme for full effect and enzyme alone for no effect
Target sequence (P15917 whole entry, looked up): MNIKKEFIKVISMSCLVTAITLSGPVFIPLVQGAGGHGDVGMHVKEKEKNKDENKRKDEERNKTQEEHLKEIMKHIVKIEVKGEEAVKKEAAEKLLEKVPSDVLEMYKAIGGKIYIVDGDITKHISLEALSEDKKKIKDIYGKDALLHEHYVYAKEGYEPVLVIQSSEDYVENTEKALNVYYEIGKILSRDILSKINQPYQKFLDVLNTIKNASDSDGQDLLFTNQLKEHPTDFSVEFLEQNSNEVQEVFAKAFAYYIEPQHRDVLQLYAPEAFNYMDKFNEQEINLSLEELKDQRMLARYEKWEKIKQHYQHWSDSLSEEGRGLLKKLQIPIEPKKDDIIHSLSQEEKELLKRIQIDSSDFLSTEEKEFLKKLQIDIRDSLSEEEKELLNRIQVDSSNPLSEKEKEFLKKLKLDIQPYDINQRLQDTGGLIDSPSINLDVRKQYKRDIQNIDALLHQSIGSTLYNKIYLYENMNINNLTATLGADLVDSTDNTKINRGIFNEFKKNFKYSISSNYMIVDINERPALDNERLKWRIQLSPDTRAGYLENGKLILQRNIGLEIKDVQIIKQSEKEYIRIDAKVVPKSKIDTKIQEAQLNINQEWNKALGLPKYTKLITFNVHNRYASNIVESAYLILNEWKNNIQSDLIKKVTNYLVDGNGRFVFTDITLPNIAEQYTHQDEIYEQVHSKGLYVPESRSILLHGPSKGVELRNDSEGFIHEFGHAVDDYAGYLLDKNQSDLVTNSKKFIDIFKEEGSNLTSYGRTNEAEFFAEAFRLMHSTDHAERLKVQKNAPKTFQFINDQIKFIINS
GDH-TPI counter – GDH-TPI coupled enzyme inhibition counter-screen; GDH-TPI coupled enzyme counterscreen, NADH absorbance; inhibition, % at 4.8 µM; actives 1.2% (n = 360,000); AID 588335; in the data active = inhibition above about 30%;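 also: 0% = DMSO wells and 100% = wells lacking the enzyme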
FBA Mtb inh – inhibitors of M. tuberculosis fructose-bisphosphate aldolase. P9WQA3. inhibition, % at 1 µM. actives 2.3% (n = 360,000). purified M. tuberculosis FBA, fluorescence read-out; in the data active = inhibition above about 27%;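 also: 0% = vehicle and 100% = reference inhibitor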
Bead autofluor – flagged as autofluorescent in microsphere protease counterscreen; fluorescence intensity (test concentration not listed); AID 624483; compound autofluorescence counterscreen, microsphere flow cytometry; stronger effect = higher value; actives 3.1% (n = 360,000); in the data active = fluorescence intensity above about 16000; inconclusive = no clear call, values can overlap the other calls
The depositor's hits bear a star; ? = inconclusive; . = no result given; + = active, no number. Rule as the data show it, unless noted: active = inhibition above about 30%; inconclusive = no clear call, values can overlap the other calls; inactive = below that.

SMILES | BoNT A protease | BoNT F protease | Anthrax LF prot | GDH-TPI counter | FBA Mtb inh | Bead autofluor
COCCNC(=O)CN1CCC(NC(=O)Nc2ccccc2)CC1 | ? | -7 | 2 | 5 | 1 | ?
CC(C)[C@H](NS(=O)(=O)c1ccccc1F)C(=O)OCC(=O)Nc1cccc(S(N)(=O)=O)c1 | 0 | -8 | 4 | 9 | 0 | 4216
CC(=O)c1ccc(NC(=O)CSC(C)C)cc1 | 0 | 2 | 0 | -14 | 0 | 22011*
COc1ccccc1N1C(C)=CC(=C(C#N)c2nc3ccccc3s2)C=C1C | 57* | 25 | 28 | 9 | -3 | 3142
O=C(CCN1C(=O)/C(=C\c2ccccc2)SC1=S)Nc1ccc(C(=O)O)cc1 | 2 | 8 | -3 | 5 | -1 | 5041
CS(=O)(=O)Nc1ccccc1C(=O)Nc1cc(Cl)cc(Cl)c1 | -2 | -3 | -2 | -4 | 19 | 20510*
COC(=O)c1c(O)c2ccccc2[nH]c1=O | 8 | 12 | 4 | 8 | 2 | 19580*
Cc1cc2ncn(-c3ncnc4scc(-c5ccccc5)c34)c2cc1C | ? | -5 | 0 | -3 | -3 | 24244*
CCCCN(CCCC)S(=O)(=O)c1ccc(NS(=O)(=O)c2ccc(NC(C)=O)cc2)cc1 | ? | -3 | 1 | -12 | -1 | 21196*
CSc1nc2nccc(/C=C\c3ccccc3)n2n1 | ? | 2 | -1 | 31* | -2 | 21761*
CC(=O)Nc1ccc(Cl)c(C(N)=O)c1 | -1 | -2 | 0 | -5 | -4 | 19829*
COC(=O)C12CCC(C)(c3nc4ccccc4nc31)C2(C)C (stereo unspecified) | 0 | 10 | -9 | 6 | 2 | 3265
Cc1scc(C(=O)NCc2ccco2)c1-c1ccccc1 | 5 | 4 | -3 | 2 | 4 | 20412*
COc1cccc(/C=C/C(=O)OCC(=O)c2c[nH]c3ccccc23)c1OC | 39* | -9 | 15 | 3 | 3 | 4789
Cc1onc(-c2ccccc2)c1C(=O)OCC(=O)Nc1ccc2c(c1)OCO2 | 2 | 2 | -2 | -13 | -2 | 19429*
COc1ccc(-c2nc3ccccc3s2)cc1O | -1 | -20 | -4 | 36* | 9 | 4606
CCOC(=O)N1CCN(C(=O)CCNS(=O)(=O)c2ccccc2)CC1 | 1 | 1 | 1 | 13 | 2 | 5493
S=C(c1ccc(Cl)cc1)N1CCN(Cc2ccccc2)CC1 | 0 | 3 | -5 | -3 | -2 | 4627
Cc1ccc(C)c(-n2c(N)c(C(N)=O)sc2=S)c1 | 0 | 2 | 2 | 20 | -9 | 3822
CCOc1ccc(OCCSc2ccc(S(=O)(=O)N3CCN(C)CC3)cn2)cc1 | -1 | -13 | -3 | -4 | -2 | 4244
CC(C)CCNC(=O)C(c1ccco1)N(Cc1ccccc1)C(=O)c1snc(C(N)=O)c1N (stereo unspecified) | 2 | 2 | -3 | 3 | 2 | 22391*
Cc1ccc2c(C)nc(SC(C(=O)c3ccccc3)c3ccccc3)nc2c1 (stereo unspecified) | 0 | 4 | -2 | 5 | 1 | 1980
COc1cc([C@H]2[C@@H]3CCCC[C@]3(O)CCN2CC(=O)Nc2ccc(C)cc2)ccc1O | 1 | -4 | -5 | 2 | 0 | 22835*
O=P(c1ccccc1)(c1ccccc1)c1nc(-c2ccc(Cl)cc2)oc1N1CCOCC1 | 0 | -4 | -3 | 1 | 18 | 2531
CC(=O)C1=NN(c2ccccc2)C2(S1)S/C(=C\c1ccccc1)C(=O)N2c1ccccc1 (stereo unspecified) | -1 | -1 | -2 | 26 | 0 | 3172
SMILES | BoNT A protease | BoNT F protease | Anthrax LF prot | GDH-TPI counter | FBA Mtb inh | Bead autofluor
Cc1ccc(C(=O)OCC(=O)NCc2ccco2)cc1C | 0 | 0 | -4 | -5 | 1 | 4006
CC(C)[C@@H]1Cc2[nH]n(C)c(=O)c2[C@H](c2ccc(F)cc2)O1 | -1 | -4 | 9 | . | . | 6400
O=C1C2ON(c3ccc(Cl)cc3)C(c3ccco3)C2C(=O)N1c1ccccc1 (stereo unspecified) | 0 | -1 | 0 | -6 | -1 | 2745
Cc1c(S(=O)(=O)N2CCN(c3cccc(C(F)(F)F)c3)CC2)c(=O)n(C)c(=O)n1C | -1 | -2 | -8 | 9 | -2 | 5536
O=C1N=C(N2CCN(Cc3ccccc3)CC2)S/C1=C/c1cccs1 | 0 | -7 | -2 | 28 | 2 | 5444
Cc1cc(O)c(C(=O)/C=C/c2ccc(Cl)cc2)c(=O)o1 | -1 | ? | 6 | 8 | 11 | 3737
CCCCn1nnnc1C(c1ccccc1)N1CCN(c2cc(C)ccc2C)CC1 (stereo unspecified) | 0 | 5 | 1 | . | . | 5603
OCCN(Cc1ccccc1)Cc1cccc(Cl)c1Cl | 0 | 2 | -5 | 2 | -4 | 11501
CCc1ccc2c(c1)CCCN2C(=O)c1ccccc1C(=O)O | 4 | -4 | -1 | -1 | 2 | 19882*
COc1cccc(NC(=O)N2CCN(C(=O)C(Cc3ccc(OC)c(OC)c3)NC(C)=O)CC2)c1 (stereo unspecified) | ? | 13 | -7 | 3 | -2 | 18405*
Cc1ccccc1NCC(=O)N/N=C/c1c(C)c(C(=O)c2ccc(Cl)cc2)n2ccccc12 | 1 | -6 | 0 | 32* | -5 | 2384
CC(=O)OCC1=C(C(=O)O)N2C(=O)C(NC(=O)c3ccc(COc4cccc(Cl)c4Cl)o3)C2SC1 (stereo unspecified) | 0 | 5 | 0 | -3 | -1 | 4141
COc1ccc(N2C(=O)C3C4C=CC(C4)C3C2=O)c(OC)c1 (stereo unspecified) | 0 | 1 | 1 | 4 | 2 | 22210*
C/C(=N\n1c(C)nc2ccccc2c1=O)c1ccc(N)cc1 | -3 | ? | 3 | 35* | 0 | 3688
N#Cc1nc(Cc2cccc3ccccc23)oc1NCCN1CCOCC1 | 0 | -2 | -1 | 29 | 6 | 11202
COc1ccc(CC(=O)NNC(=S)NCC2CC2)cc1OC | 0 | -7 | -3 | 2 | 5 | 4587
COc1cccc(NC(=O)c2ccc3c(c2)OCO3)c1 | 0 | ? | 0 | 4 | 0 | 3196
CC(=O)Nc1cccc(NC(=S)Nc2cccc3ccccc23)c1 | 1 | 3 | -3 | 1 | 3 | 5128
O=S(=O)(Nc1ncccn1)c1ccc(Nc2ncnc3ccccc23)cc1 | -1 | -14 | -2 | 49* | -1 | 13196
Cc1cc(=O)oc2cc(OCCSCCN3CCCCC3)ccc12 | -3 | ? | 2 | 36* | 26 | 3523
CCN(CC)C(=O)CC(c1ccccc1)c1ccco1 (stereo unspecified) | -1 | -3 | -5 | -1 | 2 | 24247*
CC(=O)c1c(C)nc2ccccc2c1N | 0 | -2 | -1 | 16 | 0 | 2234
